Screening results from PubChem BioAssay.
TSG101-PTAP inh: blocks PTAP/TSG101 interaction to inhibit HIV-1 budding; Q99816; Fluorescence polarization, FITC-PTAP peptide / Tsg101 binding; Potency, µM (highest dose often 115 µM), most hits filed as inhibitors; 340,000 tested, under 10 active; AID 493005; active means well fitted inhibition curve with a large enough effect in the main read-out, with a control signal flat, not every such curve was filed as active; inconclusive means small, poorly fitted or top-dose-only effect, or effect the other way, or a change in a side signal; inactive means no such curve, though single readings can be large or run the other way
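Fluorescence anisotropy tracks displacement of a FITC-tagged PTAP peptide (50 nM) from the Tsg101 binding domain (10 uM), following a 20 min room-temperature incubation at pH 7.5.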
Tb PFK inh-1: T. brucei PFK enzyme inhibition | actives 0.17% (n = 330,000) | T. brucei PFK, ADP-Glo luminescence | Potency, µM (highest dose often 57.5 µM), hits mostly inhibitors | O15648 | AID 485367; further: nearly all actives have a fitted effect of over 60% in size
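ADP-Glo luminescence quantified ADP after 45 min at room temperature, with 1.25 nM T. brucei PFK, 0.1 mM ATP and 0.5 mM fructose-6-phosphate in pH 8.0 TEA buffer. qHTS titrations up to 57 µM; curves classified by quality.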
KCNH2 WT inh: inhibitors of human wildtype KCNH2 potassium channel; Q12809; U2OS, BacMam KCNH2, thallium flux FluxOr; active compounds read low; activity change, % at 1.84 µM; actives 0.37% (n = 340,000);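 active means maximum activity change below -70%; inconclusive means maximum activity change between -70% and -50%; inactive means maximum activity change above -50%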
Target sequence (Q12809 whole entry, looked up): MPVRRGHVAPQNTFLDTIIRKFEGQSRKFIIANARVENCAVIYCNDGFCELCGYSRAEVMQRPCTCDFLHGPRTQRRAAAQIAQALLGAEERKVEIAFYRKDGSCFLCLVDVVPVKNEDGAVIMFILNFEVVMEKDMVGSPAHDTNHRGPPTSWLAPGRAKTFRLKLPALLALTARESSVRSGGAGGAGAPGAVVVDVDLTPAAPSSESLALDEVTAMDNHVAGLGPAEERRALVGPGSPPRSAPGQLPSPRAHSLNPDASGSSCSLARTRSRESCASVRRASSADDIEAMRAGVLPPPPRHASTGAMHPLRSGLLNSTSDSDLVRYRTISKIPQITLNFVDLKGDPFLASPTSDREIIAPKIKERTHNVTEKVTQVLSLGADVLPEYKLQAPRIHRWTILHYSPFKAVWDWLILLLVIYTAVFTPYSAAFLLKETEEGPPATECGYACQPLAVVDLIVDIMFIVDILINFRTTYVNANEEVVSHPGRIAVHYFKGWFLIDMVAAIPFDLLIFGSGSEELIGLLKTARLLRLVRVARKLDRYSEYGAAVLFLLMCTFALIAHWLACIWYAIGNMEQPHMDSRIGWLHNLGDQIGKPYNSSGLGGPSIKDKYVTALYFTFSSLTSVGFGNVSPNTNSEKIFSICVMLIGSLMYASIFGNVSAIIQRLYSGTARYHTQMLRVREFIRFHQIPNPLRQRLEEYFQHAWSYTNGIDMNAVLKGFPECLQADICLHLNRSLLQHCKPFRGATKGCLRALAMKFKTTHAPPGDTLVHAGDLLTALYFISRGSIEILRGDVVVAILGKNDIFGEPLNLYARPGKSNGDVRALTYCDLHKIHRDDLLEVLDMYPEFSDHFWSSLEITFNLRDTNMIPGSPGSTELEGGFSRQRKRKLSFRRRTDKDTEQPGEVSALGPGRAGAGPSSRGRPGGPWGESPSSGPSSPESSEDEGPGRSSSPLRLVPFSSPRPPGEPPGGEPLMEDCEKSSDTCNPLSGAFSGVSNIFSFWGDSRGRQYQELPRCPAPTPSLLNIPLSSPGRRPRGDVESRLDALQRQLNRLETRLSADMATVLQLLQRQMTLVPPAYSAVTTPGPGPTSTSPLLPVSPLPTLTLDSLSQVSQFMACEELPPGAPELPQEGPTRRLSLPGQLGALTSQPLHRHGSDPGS
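U2OS cells transduced with wild-type KCNH2 virus are loaded with FluxOr dye for 45 min, and thallium flux is measured in kinetic reads before and after stimulation buffer. Rate constants are normalized to DMSO controls.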
KCNH2 3.1 block: KCNH2 3.1 (human) potassium channel inhibition | activity change, % (tested at about 1.8 µM) | U2OS KCNH2 3.1, thallium flux FluxOr; active compounds read low | actives 0.95% (n = 340,000) | AID 720553;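 active means maximum activity change below -70%; inconclusive means maximum activity change from -70% to -50%; inactive means maximum activity change above -50%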;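 further: thallium influx rate constant from kinetic fluorescence after stimulation buffer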
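Steps: virus added to U2OS suspension (4 h, RT, dark); medium with 10% FBS added, cells plated, 37 C overnight; FluxOr/Red40 loading buffer 45 min RT; stimulation buffer, 2 min kinetic read; rate constant normalized.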
TbPFK ATP: Tb phosphofructokinase inhibition, orthogonal luminescence; shares compounds with Tb PFK inh-1; Potency, µM (series often up to 57.5 µM); Tb PFK enzyme, ATP depletion, Kinase-Glo Plus luminescence; AID 504636; actives 47% (n = 1,100); calls by dose curve; further: nearly all actives have a fitted effect of over 60% in size
Tb PFK inh-2: validation of T. brucei phosphofructokinase inhibitors; shares compounds with Tb PFK inh-1; purified T. brucei PFK, ADP-Glo luminescence, 45 min; Potency, µM (titrated, usually from 57.5 µM), actives largely listed as inhibitors; actives 41% (n = 1,100); further: nearly all actives have a fitted effect of over 60% in size
Numbers stand for hits; . = inactive; ? = inconclusive; / = not tested or not shown. In the library only some 1.2% were active in any assay of this set; here they are far more common. Unless noted, the call rests on the fitted dose curve; in most records, active means well fitted inhibition curve with a large enough effect; inconclusive means small, poorly fitted or top-dose-only effect, or effect the other way; inactive means flat fitted curve, though single readings scatter.

SMILES	TSG101-PTAP inh	Tb PFK inh-1	KCNH2 WT inh	KCNH2 3.1 block	TbPFK ATP	Tb PFK inh-2
Nc1nc(=S)c2ncn(C3CCCC3)c2[nH]1	.	?	.	.	?	?
COc1cccc(NC(=O)c2cc(-c3ccc(C)o3)nc3ccccc23)c1	.	?	.	.	?	?
CCc1nnc(NC(=O)c2cc(-c3ccc(C)o3)nc3ccccc23)s1	.	4.8µM	.	.	4.8µM	6.7µM
Cc1c(Nc2cc(Cl)c3nonc3c2[N+](=O)[O-])c(=O)n(-c2ccccc2)n1C	.	?	.	.	?	?
C/C=C\C=C/C(=O)Nc1cccc(C2=NOC3(C2)C[C@@H](C(N)=O)N(C(=O)/C=C/C=C\C)C3)c1 (some centres not stated)	.	5.4µM	.	.	?	?
Cc1cc(OC(C)C(=O)NCc2ccncc2)c2c3c(c(=O)oc2c1)CCC3 (configuration not stated)	.	.	.	.	/	/
O=C(O)COc1ccc(/C=N/NC(=O)c2ccc(-c3csc(Nc4ccc(Cl)cc4)n3)cc2)cc1	.	?	.	.	1.7µM	2.4µM
C[C@]12CC[C@@H]3c4cc(O)c(O)cc4CC[C@H]3[C@@H]1CC[C@@H]2O	.	?	.	.	3.4µM	4.8µM
CCSS(=O)(=O)c1cccc2cccnc12	.	21µM	.	.	8.5µM	19µM
COc1ccc(-n2c(-c3ccccc3Br)nc3ccccc3c2=O)cc1	.	.	.	.	/	/
O=C(O)C1C2CC3CC(C2)CC1(n1ncc(N2CCC4(CC2)OCCO4)c(Cl)c1=O)C3 (configuration not stated)	.	.	.	.	/	/
COc1ccc(C(CNC(=O)Cc2ccc(Cl)c(Cl)c2)N2CCCCC2)cc1 (configuration not stated)	.	.	.	.	/	/
Cc1cc(NC(=O)COC(=O)CSCc2ccc(Cl)c(Cl)c2)no1	.	?	.	.	?	?
CCCCCCn1c(=O)c(C(=O)Nc2nnc(C)s2)c(O)c2ccccc21	/	.	/	/	/	/
O=C(CCc1ccc(O)cc1)N1C[C@H]2C[C@@H](C1)c1cccc(=O)n1C2	.	.	.	.	/	/
O=C(O)c1cccc2c1C(=O)c1cc(Br)ccc1S2(=O)=O	.	?	.	.	.	?
Nc1nc(N2CCN(c3cccc(Cl)c3)CC2)n[nH]1	.	26.9µM	.	.	?	.
Cc1nnc(Sc2cc(NCCO)c([N+](=O)[O-])c3nonc23)s1	.	5.36µM	.	.	1.35µM	1.51µM
C[C@]12CC[C@@H]3c4ccc(O)c(O)c4CC[C@H]3[C@@H]1CC[C@@H]2O	.	13µM	.	.	7.6µM	13µM
O=C(O)c1ccccc1C(=O)Nc1ccc(Br)c(C(F)(F)F)c1	.	?	.	.	.	.
O=C(CN1CC(c2ccccc2)CC1=O)Nc1cccc(F)c1 (configuration not stated)	.	.	.	.	/	/
Nc1ccccc1Sc1nc2ccccc2[nH]1	.	?	.	.	16.9µM	?
C=C(C)C(=O)Nc1cccc(C2=NOC3(C2)C[C@H](C(N)=O)N(C(=O)COc2ccc(Cl)cc2)C3)c1 (some centres not stated)	.	?	.	.	0.54µM	0.67µM
O=C(O)c1sc2cc(Cl)ccc2c1Cl	/	.	/	/	/	/
Cc1c(Cl)cnc(NC(=O)COC(=O)c2ccc3ncsc3c2)c1Cl	.	?	.	/	.	?
SMILES	TSG101-PTAP inh	Tb PFK inh-1	KCNH2 WT inh	KCNH2 3.1 block	TbPFK ATP	Tb PFK inh-2
COc1cc(/C=C(\C#N)C(=O)NCC2CCCO2)ccc1OC(=O)c1ccco1 (configuration not stated)	.	?	.	.	.	?
CNc1cc(Cl)c2nonc2c1[N+](=O)[O-]	.	.	.	.	/	/
CN1C(=O)N(C)C(=O)C(NS(=O)(=O)c2ccc(N)cc2)(c2ccccc2)C1=O	.	/	.	.	/	/
Cc1ccc(NC(=O)c2snnc2C)cc1Cl	.	.	.	.	/	/
Cc1cccc(C)c1NC(=S)Nc1ccc(Cl)c(Cl)c1	.	21µM	.	.	?	.
CN1CCN(C(=S)C(=O)Nc2ccc(Br)cc2)CC1	.	12µM	.	.	7.57µM	12µM
Cc1cc(C)cc(NC(=O)CCNC(=O)N2C[C@H]3C[C@@H](C2)c2cccc(=O)n2C3)c1	.	.	.	.	/	/
Cn1cc(C(=O)OCC(=O)NC2(C#N)CCCCC2)c2ccccc21	.	.	.	.	/	/
CCC1(CCC(C)C)C(=O)NC(=S)NC1=O	.	/	.	.	/	/
Cc1nnc(Sc2cc(NCCCO)c([N+](=O)[O-])c3nonc23)s1	.	6.01µM	.	.	1.9µM	3.38µM
O=c1cc2c(=O)oc3cc(O)c(O)oc3c2c(O)c1O	.	7.57µM	.	.	1.2µM	1.35µM
O=[N+]([O-])c1ccc(NCc2ccccc2)nc1	.	?	.	.	?	?
CC1CCN(CCc2nc3ccccc3[nH]2)CC1	.	.	.	.	/	/
COc1ccccc1/C=C1\SC(=S)N(NS(=O)(=O)c2ccccc2)C1=O	.	?	.	.	.	?
C[C@]12CC[C@H]3[C@@H](CCC4=CC(=O)CC[C@@H]43)[C@@H]1CC[C@@H]2O	.	.	.	.	/	/
CC(=O)N(C)C1=Nc2ccc(Cl)cc2C(c2ccccc2)=[N+]([O-])C1	.	/	.	.	/	/
CCOC(=O)c1c(NC(=O)C2C3C=CC(C3)C2(C)C(=O)O)sc2c1CCCC2 (configuration not stated)	.	?	.	.	?	27µM
Cc1ccc(NC(=O)c2ccc(Cl)c(N3C(=O)C=CC3=O)c2)cc1	.	?	.	.	12µM	?
O=C1/C(=C\c2ccc(Cl)c(Cl)c2)N2CCC1CC2	.	.	.	.	/	/
C=CCN1C(=O)/C(=C2/Sc3ccccc3N2CCCS(=O)(=O)O)SC1=S	.	?	.	.	.	?
Oc1cc2c(cc1C(c1ccc(Cl)c(Cl)c1)N1CCCC1)OCO2 (configuration not stated)	.	21µM	.	.	?	?
NS(=O)(=O)c1ccc(CNC(=S)Nc2ccc(Cl)c(Cl)c2)cc1	.	?	.	.	?	?
COc1ccc(NC(=O)CN(C)C(=O)c2cc3c(s2)CCC3)cc1	.	?	.	.	?	?
C=C(C)C(=O)Nc1cccc(C2=NOC3(C2)C[C@@H](C(N)=O)N(C(=O)c2ccc(Cl)cc2)C3)c1 (some centres not stated)	.	9.5µM	.	.	0.67µM	0.95µM
CCNC(=O)C1CCCc2c1[nH]c1ccc(Cl)cc21 (configuration not stated)	.	?	.	.	12µM	21µM
CC1=C(C(=O)Nc2ccccc2C(F)(F)F)C(c2ccc(C)s2)NC(=S)N1 (configuration not stated)	.	?	.	.	.	.
